Measurements reported in PubChem BioAssay.
Records with an inconclusive call do not appear. Activity calls are given as the source filed them. No cut-off is given here; in the data, nearly all actives have AC50 up to about 30 µM.

test: growth inhibition of DIPG cells – cell-based, MIPE4.0 library, CellTiter-Glo luminescence, qHTS (AID 1347066); conditions: SU-DIPG-VI viability, CellTiter-Glo ATP luminescence;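 note: cells exposed to compound for 48 hours before readout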

| Structure (SMILES) | outcome | AC50 |
| --- | --- | --- |
| CN[C@@H]1[C@@H](O)[C@@H](O[C@@H]2[C@@H](O)[C@H](O[C@H]3O[C@H](CN)[C@@H](O)[C@H](O)[C@H]3O)[C@@H](N)C[C@H]2NC(=O)[C@@H](O)CN)OC[C@]1(C)O | inactive | – |
| COc1cc(OC)cc(-c2ccc3ncc4ccc(=O)n(-c5ccc(N6CCNCC6)c(C(F)(F)F)c5)c4c3c2)c1 | – | 13.2 µM (active) |
| COc1ccc2c(Oc3ccc(NC(=O)c4c(C)n(CC(C)(C)O)n(-c5ccccc5)c4=O)cc3F)ccnc2c1 | inactive | – |
| CC(C)N(CC[C@H](c1ccccc1)c1cc(CO)ccc1O)C(C)C | inactive | – |
| CNC1[C@@H](O)C(O[C@@H]2C(O)C(O[C@H]3O[C@H]([C@@H](C)NC)CC[C@H]3N)[C@@H](N)C[C@H]2N)OC[C@]1(C)O (stereo not given in full) | inactive | – |
| O=c1[nH]nc(OCCCc2ccc(Cl)cc2)c(NCc2cccnc2)c1Br | – | 18.7 µM (active) |
| Cc1cn([C@@H]2O[C@H](CO)[C@@H](O)[C@@H]2F)c(=O)[nH]c1=O | inactive | – |
| Nc1nc(N)c(N=O)c(OCC2CCCCC2)n1 | – | 14.8 µM (active) |
| CC/C=C\C[C@H]1C(=O)CC[C@@H]1CC(=O)OC | inactive | – |
| CC(C)(C)[C@H](NC(=O)c1ccc(N)c(Cl)c1)C(=O)N1CCC[C@H]1C(=O)N[C@H](C#N)CC(=O)O | inactive | – |
| COc1cc2c(cc1Cc1cccc(Cl)c1F)c(=O)c(C(=O)O)cn2[C@H](CO)C(C)C | – | 20.9 µM (active) |
| CCCn1c(=O)c2[nH]c(-c3cnn(Cc4cccc(C(F)(F)F)c4)c3)nc2n(CC)c1=O | inactive | – |
| COCCOC(=O)C1=C(C)NC2=C(C(=O)CC(c3ccccc3OC)C2)C1c1cccc(O)c1 (stereo not given) | inactive | – |
| CCOc1cc(N2CCC(O)CC2)ccc1Nc1ncc2c(n1)N(C)c1ccccc1C(=O)N2C | inactive | – |
| NS(=O)(=O)c1ccc(NC2=CC(=O)c3ccccc3C2=O)cc1 | – | 5.9 µM (active) |
| COc1cc(Cl)cn2c(-c3cccc(NC4CNC4)n3)cnc12 | inactive | – |
| CC(O)[C@@H]1NC(=O)[C@H](CCCCN)NC(=O)[C@@H](Cc2c[nH]c3ccccc23)NC(=O)[C@H](Cc2ccccc2)NC(=O)[C@@H](NC(=O)[C@H](N)Cc2ccccc2)CSSC[C@@H](C(=O)N[C@H](CO)[C@@H](C)O)NC1=O (stereo not given in full) | inactive | – |
| O=c1[nH]c(=O)n([C@H]2C[C@H](O)[C@@H](CO)O2)cc1/C=C/Br | inactive | – |
| Cc1ccc(-n2[nH]c(C)c(N=Nc3cccc(-c4cccc(C(=O)O)c4)c3O)c2=O)cc1C | – | 10.5 µM (active) |
| COc1ccc(C(=O)CC2(O)C(=O)Nc3c(Cl)ccc(Cl)c32)cc1 (stereo not given) | inactive | – |
| CC(=O)NC(C)c1ccc(Oc2ccc(OC(C)C)cc2)cc1 (stereo not given) | inactive | – |
| CC(=O)N(C)C1(c2ccccc2)CCN(CCC[C@]2(c3ccc(Cl)c(Cl)c3)CCCN(C(=O)c3ccccc3)C2)CC1 | – | 33.2 µM (active) |
| Nc1ncnc2c1c(-c1cccc(OCc3ccccc3)c1)cn2C1CC(CN2CCC2)C1 (stereo not given) | – | 2.96 µM (active) |
| NC[C@@H]1O[C@H](O[C@H]2[C@@H](O)[C@H](O[C@@H]3[C@@H](O)[C@H](N)C[C@H](N)[C@H]3O[C@H]3O[C@H](CN)[C@@H](O)[C@H](O)[C@H]3N)O[C@@H]2CO)[C@H](N)[C@@H](O)[C@@H]1O | inactive | – |
| C[C@@H](Cc1cc2c(c(C(N)=O)c1)N(CCCO)CC2)NCCOc1ccccc1OCC(F)(F)F | inactive | – |
| Cc1ccccc1C(C(=O)NC1CCCCC1)N(C(=O)CNc1ccc(C#N)cc1)c1cccc(F)c1 (stereo not given) | inactive | – |
| CC(C)(C)NC(=O)Nc1cccc(Nc2ncc(F)c(NC(C)(C)CO)n2)c1 | inactive | – |
| COc1ccc(-c2c(-c3ccc(O)cc3O)n[nH]c2C)cc1 | inactive | – |
| C[C@H](c1ccc(F)cc1CCCC(=O)O)N(c1cc(F)ccc1F)S(=O)(=O)c1ccc(Cl)cc1 | inactive | – |
| CC(=O)Nc1sc2c(c1-c1nc3ccccc3s1)CNC2 | inactive | – |
